# Laboratory results: PubChem BioAssay (NCATS)
# Records with an inconclusive call do not appear. The source made the active and inactive calls. Unless noted, calls come from the whole dose curve; as a rule, active = well fitted curve in the direction sought with a large enough effect; inconclusive = small, poorly fitted or top-dose-only effect, or another doubt; inactive = no such curve, though single readings can be large; an effect the other way counts as inactive or inconclusive.
# Assays:
# [1] = molecular target: Catechol O-methyltransferase (Homo sapiens) (UniProt P21964); experiment: Confirmatory Screen for Target Class Profiling of Small Molecule Inhibitors of Methyltransferases (AID 1745852; calls by dose curve; note: potency is the fitted concentration of half-maximal effect); details: MTase-Glo luminescence, SAH detection, recombinant enzyme; measured here: COMT max response; stronger effect = lower value
# [2] = molecular target: Guanidinoacetate N-methyltransferase (Homo sapiens) (UniProt Q14353); experiment: as above; details: MTase-Glo luminescence, SAH detection, recombinant enzyme; activity change, negative = inhibition: at 57.3 µM (top of the series)
# [3] = molecular target: Nicotinamide N-methyltransferase (Homo sapiens) (UniProt P40261); experiment: as above; details: MTase-Glo luminescence, SAH detection, recombinant enzyme; measured here: NNMT max response; stronger effect = lower value
# [4] = molecular target: Phenylethanolamine N-methyltransferase (Homo sapiens) (UniProt P11086); experiment: as above; details: MTase-Glo luminescence, SAH detection, recombinant enzyme; measured here: PNMT max response; stronger effect = lower value
# [5] = Viability counterscreen for agonist of constitutive androstane receptor (CAR) against the NCATS DSHEA and TCM libraries (AID 1794838); details: HepG2 cell viability counterscreen, CAR agonist assay, co-treated with 0.75 µM CAR antagonist; series mostly up to 40 µM;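 note: HepG2 cells with CYP2B6 reporter and hCAR plus 0.75 µM PK11195 antagonist; 0% is about no effect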
# Procedure, shortened: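 Viability by CellTiter-Fluor fluorescence, 405/540 nm, after 1 h at 37C. HepG2-CYP2B6-hCAR cells were exposed 24 h to test substances in presence of 0.75 uM PK11195 (final).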
# [6] = HepG2 viability counterscreen (readout 2: ATP content) against the NCATS DSHEA and TCM libraries (AID 1794840); details: ATP content luminescence; series mostly up to 27.3 µM; note: 0% is about no effect
# Procedure, shortened: (§1)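 1,000 HepG2 cells/well, 4 h attach; compounds ~24 h, 37C/5% CO2. Readout 1: GF-AFC 25 uM final, 30 min, fluorescence 380/510 nm. Readout 2: CellTiter-Glo, 30 min RT, luminescence.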
# [7] = HepG2 viability counterscreen (readout 1: protease activity) against the NCATS DSHEA and TCM libraries (AID 1794841); details: qHTS concentration series; series mostly up to 27.3 µM;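 note: cells exposed to compounds for about 24 h before the protease read; 0% is about no effect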
# Procedure, shortened: as §1
# [8] = molecular target: Cytochrome P450 3A4 (Homo sapiens) (UniProt P08684); experiment: qHTS for inhibitors of CYP3A4 against the NCATS DSHEA and TCM libraries (AID 1919971); details: recombinant CYP3A4 enzyme activity, luminescence qHTS; note: potency is the fitted concentration of half-maximal effect
# Procedure, shortened: (§2)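 Substances were tested against enzyme with a pro-luciferin substrate; minus-enzyme wells served as background. After NADPH-initiated oxidation (30-45 min, RT), light was generated with P450-Glo reagent.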
# [9] = molecular target: Cytochrome P450 2D6 (Homo sapiens) (UniProt P10635); experiment: qHTS for inhibitors of CYP2D6 against the NCATS DSHEA and TCM libraries (AID 1919972); details: CYP2D6 enzymatic inhibition, luminescence qHTS; series mostly up to 34.1 µM; note: potency is the fitted concentration of half-maximal effect
# Procedure, shortened: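 qHTS, concentration–response format with most substances from 19.5 nM. CYP2D6 + pro-luciferin substrate, 15 min with compound, then 1x NADPH regen, 30–45 min RT dark. Glo detection 30 min, luminescence. Quinidine control.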
# [10] = molecular target: Cytochrome P450 2C9 (Homo sapiens) (UniProt P11712); experiment: qHTS for inhibitors of CYP2C9 against the NCATS DSHEA and TCM libraries (AID 1919973); details: recombinant CYP2C9 enzyme activity, luminescence; series mostly up to 34.1 µM; note: potency is the fitted concentration of half-maximal effect
# Procedure, shortened: as §2
# [11] = molecular target: Cytochrome P450 2C19 (Homo sapiens) (UniProt P33261); experiment: qHTS for inhibitors of CYP2C19 against the NCATS DSHEA and TCM libraries (AID 1919974); details: CYP2C19 enzyme inhibition, luminescence qHTS;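 note: luminescence from luciferin released by CYP2C19 oxidation of a pro-luciferin substrate; potency is the fitted concentration of half-maximal effect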
# Procedure, shortened: as §2
# [12] = KB-3-1 P-gp reporter qHTS against the NCATS DSHEA and TCM libraries (AID 1919975); details: KB-3-1 parental cells, CellTiter-Glo luminescence viability, 72 h; series mostly up to 26.1 µM; note: 0% is about no effect
# Procedure, shortened: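 CellTiter-Glo luminescence viability readout; KB-3-1 parental cells, 500/well, attached ~4 h, then compound for ~72 h, 37C, 5% CO2. Bortezomib intraplate control.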
# [13] = molecular target: Cytochrome P450 1A2 (Homo sapiens) (UniProt P05177); experiment: qHTS for inhibitors of CYPIA2 against the NCATS DSHEA and TCM libraries (AID 1919976); details: recombinant CYP1A2 enzyme activity, luminescence; note: potency is the fitted concentration of half-maximal effect
# Procedure, shortened: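 Luminescence read-out: pro-luciferin converted to D-luciferin by CYP1A2, detected with P450-Glo reagent after 30 min RT. Enzyme plus substrate got compounds for 15 min RT; NADPH regeneration solution (final 1x) started a 30-45 min reaction, light-protected.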
# [14] = qHTS Counterscreen for compound interference against the NCATS DSHEA and TCM libraries (AID 1919978); details: firefly luciferase detection reagent interference, luminescence;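 note: compounds preincubated with 1 µM D-luciferin or buffer before detection reagent; % of control where 0% means no effect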
# Procedure, shortened: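 Luminescence counterscreen for detection-kit interference: compounds at 19.5 nM–39.8 uM final, 15 min RT with 1 uM D-luciferin or buffer only; detection reagent added, 30 min RT, then read.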
# [15] = Dual reporter qHTS for agonist of Pregnane X Receptor (hPXR) against the NCATS DSHEA and TCM libraries: Fluorescence readout (AID 1920058); details: PXR dual reporter cells; series mostly up to 40 µM; note: 0% is about no effect
# Procedure, shortened: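 Fluorescence read-out for cell viability: CellTiter-Fluor, 1 h at 37 °C, Ex/Em 405/540 nm. This followed ~24 h treatment of hPXR-Luc HepG2 cells with substances in agonist mode.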
# [16] = molecular target: Nuclear receptor subfamily 1 group I member 2 (Homo sapiens) (UniProt O75469); experiment: Dual reporter qHTS for agonist of Pregnane X Receptor (hPXR) against the NCATS DSHEA and TCM libraries: Luminescence readout (AID 1920059); details: hPXR dual reporter cells, luciferase luminescence agonist; series mostly up to 40 µM; note: 0% is about no effect
# Procedure, shortened: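 hPXR-Luc HepG2 cells, 2000/well in 5% charcoal-stripped FBS medium, attached 5 h, then exposed 24 h at 37C to compounds. Viability by CellTiter-Fluor, then luciferase luminescence with ONE-Glo.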
# [17] = Dual reporter qHTS for antagonist of Pregnane X Receptor (hPXR) against the NCATS DSHEA and TCM libraries: Fluorescence Readout (AID 1920061); details: PXR dual reporter cells, antagonist mode; series mostly up to 40 µM; note: 0% is about no effect
# Procedure, shortened: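 Antagonist mode: rifampicin 2 uM final co-added with compounds to hPXR-LucHepG2 cells for 24 h at 37C. Viability by CellTiter-Fluor, Ex/Em 405/540 nm, 1 h; reporter by ONE-Glo luminescence.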
# [18] = molecular target: Cytochrome P450 3A4 (Homo sapiens) (UniProt P08684); experiment: qHTS Assay for Inhibitors and Substrates of Cytochrome P450 3A4 (AID 884); details: recombinant CYP3A4, Luciferin-PPXE luminescence; series mostly up to 57.1 µM; note: potency is the fitted concentration of half-maximal effect; nearly all actives have a fitted effect of over 50% in size
# Procedure, shortened: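 Luminescent readout of luciferin produced by CYP3A4 (20 nM) dealkylation of Luciferin-PPXE, 25 uM (its KM). NADPH-driven reaction ran 60 min at RT after 10 min compound preincubation; data scaled to 57 uM ketoconazole as 100% inhibition.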
# Cytochrome P450 3A4 (Homo sapiens), sequence (P08684 whole entry, looked up): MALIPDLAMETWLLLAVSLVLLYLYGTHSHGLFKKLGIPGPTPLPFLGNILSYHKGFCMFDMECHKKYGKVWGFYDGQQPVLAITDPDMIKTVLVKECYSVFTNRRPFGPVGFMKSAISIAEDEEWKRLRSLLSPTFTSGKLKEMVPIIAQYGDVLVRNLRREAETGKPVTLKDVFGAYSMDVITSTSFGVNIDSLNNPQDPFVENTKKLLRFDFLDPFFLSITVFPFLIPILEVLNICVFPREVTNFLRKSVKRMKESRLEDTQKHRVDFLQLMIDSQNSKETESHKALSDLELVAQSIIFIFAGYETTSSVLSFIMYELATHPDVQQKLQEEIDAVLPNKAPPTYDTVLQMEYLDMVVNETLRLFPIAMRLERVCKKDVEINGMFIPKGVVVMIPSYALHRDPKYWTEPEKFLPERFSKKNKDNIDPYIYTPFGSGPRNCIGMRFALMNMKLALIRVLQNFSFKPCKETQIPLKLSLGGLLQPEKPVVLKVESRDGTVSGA
# Phenylethanolamine N-methyltransferase (Homo sapiens), sequence (P11086 whole entry, looked up): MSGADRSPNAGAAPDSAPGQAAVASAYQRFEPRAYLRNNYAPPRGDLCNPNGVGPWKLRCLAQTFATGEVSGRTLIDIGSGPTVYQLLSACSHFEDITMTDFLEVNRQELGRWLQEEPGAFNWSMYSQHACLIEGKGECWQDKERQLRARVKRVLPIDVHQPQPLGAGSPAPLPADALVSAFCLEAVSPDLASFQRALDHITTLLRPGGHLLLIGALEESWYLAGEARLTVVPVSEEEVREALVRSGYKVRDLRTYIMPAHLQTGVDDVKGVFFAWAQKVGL
# Cytochrome P450 2C19 (Homo sapiens), sequence (P33261 whole entry, looked up): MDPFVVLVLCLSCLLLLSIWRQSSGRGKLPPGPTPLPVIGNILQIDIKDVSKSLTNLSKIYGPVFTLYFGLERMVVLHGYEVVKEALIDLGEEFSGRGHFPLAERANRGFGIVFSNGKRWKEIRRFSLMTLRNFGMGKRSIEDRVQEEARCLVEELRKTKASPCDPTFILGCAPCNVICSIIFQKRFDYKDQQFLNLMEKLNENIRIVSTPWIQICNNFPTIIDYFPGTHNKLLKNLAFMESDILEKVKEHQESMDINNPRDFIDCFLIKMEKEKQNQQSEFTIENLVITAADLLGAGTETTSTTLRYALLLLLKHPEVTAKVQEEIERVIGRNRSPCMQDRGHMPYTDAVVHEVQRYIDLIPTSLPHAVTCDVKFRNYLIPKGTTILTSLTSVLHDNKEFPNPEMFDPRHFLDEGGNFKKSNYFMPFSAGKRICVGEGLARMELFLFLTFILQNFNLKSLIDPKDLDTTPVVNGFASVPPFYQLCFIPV
# Cytochrome P450 2D6 (Homo sapiens), sequence (P10635 whole entry, looked up): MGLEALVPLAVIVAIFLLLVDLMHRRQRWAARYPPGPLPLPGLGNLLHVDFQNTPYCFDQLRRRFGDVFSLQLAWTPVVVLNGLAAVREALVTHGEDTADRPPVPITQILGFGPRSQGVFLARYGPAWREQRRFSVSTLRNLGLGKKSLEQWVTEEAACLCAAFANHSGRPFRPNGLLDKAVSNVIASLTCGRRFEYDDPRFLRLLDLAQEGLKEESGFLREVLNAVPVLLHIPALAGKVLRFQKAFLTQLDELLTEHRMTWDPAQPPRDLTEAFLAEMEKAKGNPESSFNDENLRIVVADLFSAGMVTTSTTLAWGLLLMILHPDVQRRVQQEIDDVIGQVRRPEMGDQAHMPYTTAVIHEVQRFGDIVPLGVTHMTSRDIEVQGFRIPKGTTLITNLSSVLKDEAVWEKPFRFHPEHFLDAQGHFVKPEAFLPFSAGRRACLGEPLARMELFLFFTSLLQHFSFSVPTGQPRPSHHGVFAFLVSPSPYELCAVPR
# Cytochrome P450 1A2 (Homo sapiens), sequence (P05177 whole entry, looked up): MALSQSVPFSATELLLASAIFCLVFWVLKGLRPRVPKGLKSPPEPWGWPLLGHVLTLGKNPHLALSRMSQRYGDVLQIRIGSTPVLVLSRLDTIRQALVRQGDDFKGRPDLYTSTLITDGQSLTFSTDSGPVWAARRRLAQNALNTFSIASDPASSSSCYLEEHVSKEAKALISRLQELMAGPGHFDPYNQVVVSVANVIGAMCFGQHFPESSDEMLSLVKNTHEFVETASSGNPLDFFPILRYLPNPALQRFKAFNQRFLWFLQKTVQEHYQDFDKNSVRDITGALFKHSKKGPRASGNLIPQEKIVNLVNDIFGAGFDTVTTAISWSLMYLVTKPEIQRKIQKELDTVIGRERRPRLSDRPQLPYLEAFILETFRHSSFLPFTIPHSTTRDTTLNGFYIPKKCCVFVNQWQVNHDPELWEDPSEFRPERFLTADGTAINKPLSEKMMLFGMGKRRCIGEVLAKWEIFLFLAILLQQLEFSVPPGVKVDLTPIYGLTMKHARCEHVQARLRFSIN
# Cytochrome P450 2C9 (Homo sapiens), sequence (P11712 whole entry, looked up): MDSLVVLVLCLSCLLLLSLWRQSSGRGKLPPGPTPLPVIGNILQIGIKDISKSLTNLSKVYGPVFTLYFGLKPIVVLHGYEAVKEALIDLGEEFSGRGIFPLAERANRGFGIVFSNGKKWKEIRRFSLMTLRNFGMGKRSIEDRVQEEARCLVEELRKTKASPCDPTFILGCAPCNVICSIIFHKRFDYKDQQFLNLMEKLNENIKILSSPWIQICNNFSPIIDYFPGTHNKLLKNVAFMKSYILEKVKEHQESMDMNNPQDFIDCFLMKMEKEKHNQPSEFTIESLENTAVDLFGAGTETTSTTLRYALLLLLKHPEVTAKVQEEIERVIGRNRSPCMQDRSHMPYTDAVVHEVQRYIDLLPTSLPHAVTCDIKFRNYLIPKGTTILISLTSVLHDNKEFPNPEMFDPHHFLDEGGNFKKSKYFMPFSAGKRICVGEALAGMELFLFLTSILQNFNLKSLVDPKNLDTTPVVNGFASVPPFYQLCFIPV
# Nicotinamide N-methyltransferase (Homo sapiens), sequence (P40261 whole entry, looked up): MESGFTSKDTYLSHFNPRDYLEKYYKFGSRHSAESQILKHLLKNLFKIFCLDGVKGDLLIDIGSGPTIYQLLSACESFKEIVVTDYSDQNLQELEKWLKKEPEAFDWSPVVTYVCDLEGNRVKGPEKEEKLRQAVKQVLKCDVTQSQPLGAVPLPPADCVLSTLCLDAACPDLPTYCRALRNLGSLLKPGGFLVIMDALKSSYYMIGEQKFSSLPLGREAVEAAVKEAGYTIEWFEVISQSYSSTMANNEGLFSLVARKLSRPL
# Catechol O-methyltransferase (Homo sapiens), sequence (P21964 whole entry, looked up): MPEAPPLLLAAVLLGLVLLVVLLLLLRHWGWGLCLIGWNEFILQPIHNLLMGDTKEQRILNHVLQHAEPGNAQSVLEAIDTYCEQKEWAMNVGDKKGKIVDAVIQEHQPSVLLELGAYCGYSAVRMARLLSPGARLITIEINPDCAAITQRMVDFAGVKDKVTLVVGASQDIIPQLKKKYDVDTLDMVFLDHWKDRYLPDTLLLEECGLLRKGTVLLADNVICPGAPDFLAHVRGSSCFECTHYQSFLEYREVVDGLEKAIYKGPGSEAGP
# Nuclear receptor subfamily 1 group I member 2 (Homo sapiens), sequence (O75469 whole entry, looked up): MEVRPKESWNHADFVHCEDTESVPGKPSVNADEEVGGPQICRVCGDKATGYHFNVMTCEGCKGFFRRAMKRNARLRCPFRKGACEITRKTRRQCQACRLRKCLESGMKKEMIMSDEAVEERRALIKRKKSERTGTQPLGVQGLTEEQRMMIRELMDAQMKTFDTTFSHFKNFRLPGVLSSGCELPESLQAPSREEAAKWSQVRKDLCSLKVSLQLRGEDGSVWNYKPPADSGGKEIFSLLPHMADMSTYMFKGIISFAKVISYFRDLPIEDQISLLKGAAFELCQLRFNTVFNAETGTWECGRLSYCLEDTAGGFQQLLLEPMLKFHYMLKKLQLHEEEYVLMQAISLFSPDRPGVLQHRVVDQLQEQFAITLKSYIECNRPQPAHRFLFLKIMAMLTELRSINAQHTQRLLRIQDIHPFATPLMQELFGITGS
structure (smiles),measurement,setting,value
COc1cc(C(=O)O)ccc1NC(=O)[C@@H]1N[C@@H](CC(C)(C)C)[C@](C#N)(c2ccc(Cl)cc2F)[C@H]1c1cccc(Cl)c1F,activity,[1],-3.62%
same,Potency,[2],34.1 µM (active)
same,activity,[3],-47.6%
same,activity,[4],-14.4%
O=C(OC[C@H]1O[C@@H](OC(=O)c2cc(O)c(O)c(O)c2)[C@H](OC(=O)c2cc(O)c(O)c(O)c2)[C@@H](OC(=O)c2cc(O)c(O)c(O)c2)[C@@H]1OC(=O)c1cc(O)c(O)c(O)c1)c1cc(O)c(O)c(O)c1,outcome,[5],inactive
same,outcome,[6],inactive
same,outcome,[7],inactive
same,Potency,[8],7.08 µM (active)
same,Potency,[9],14.1 µM (active)
same,Potency,[10],6.31 µM (active)
same,Potency,[11],3.98 µM (active)
same,outcome,[12],inactive
same,Potency,[13],3.55 µM (active)
same,max response,[14],0.413% (inactive)
same,outcome,[15],inactive
same,outcome,[16],inactive
same,outcome,[17],inactive
O=C1CC(c2ccc(O)cc2)Oc2ccccc21 (stereo not drawn),Potency,[18],25.1 µM (active)
